SMILES strings stand for the structures.

Common to all, as to format: functional
In experiment [1] the test system is Plasmodium falciparum. Description: GSK_TCMDC: Inhibition of Plasmodium falciparum 3D7 in whole red blood cells, using parasite LDH activity as an index of growth. Test compounds present at 2uM.
For experiment [2], the system named is Plasmodium falciparum. Description: GSK_TCMDC: Inhibition of Plasmodium falciparum Dd2 in whole red blood cells, using parasite LDH activity as an index of growth. Test compounds present at 2uM.
The subject of a further experiment is HepG2. Description: GSK_TCMDC: Percent inhibition of human HepG2 cell line. Test compounds present at 10uM.

`CC(C)N(CCOc1ccc2c(c1)N(C(=O)Nc1cc(Br)cc(C(F)(F)F)c1)CC2)C(C)C.O=C(O)C(F)(F)F`: the Inhibition (usually the percentage by which the read-out fell short of the control) in the experiment with Plasmodium falciparum [1] turned out to be 100%; in the experiment on Plasmodium falciparum [2] it was 100%; in the experiment with HepG2, 8%.
With `O=C(Nc1cc(Cl)cc(Cl)c1)N[C@H]1CCN(CCCCCNC(=O)C2CC2c2ccc(Cl)c(Cl)c2)C1` (stereo partly drawn), the results for the Inhibition with Plasmodium falciparum [1], in the experiment with Plasmodium falciparum [2] and in the experiment on HepG2 were 99%, 0% and 49%, respectively.
With `Fc1ccc2[nH]c(-c3ccc(-c4ccc(CNCC5CCCO5)cc4)s3)nc2c1.O=C(O)C(F)(F)F` (stereo not drawn), the Inhibition is given as 100% with Plasmodium falciparum [1], 99% in the experiment on Plasmodium falciparum [2] and 30% with HepG2.
On to `COc1ccc(-c2cccc(NC(=O)c3cccc(Cl)c3)c2)cc1CN1CCNCC1.O=C(O)C(F)(F)F`, for which the Inhibition in the experiment with Plasmodium falciparum [1] was determined as 100%; in the experiment on Plasmodium falciparum [2], 52%; in the experiment with HepG2, 29%.
For `O=S(=O)(c1ccccc1)C1CC1` the same measures were 89%, 65% and 0%.
For `O=C(Nc1ccsc1)Nc1cccc(-c2ccc(-c3nc4cc(C(F)(F)F)ccc4[nH]3)cc2)c1` the same measures were 99%, 36% and 45%.
For the compound `Cc1ccc(C(CC(=O)Nc2nccs2)c2ccc(OC(C)C)cc2)cc1` (stereo not drawn), the Inhibition with Plasmodium falciparum [1] was 94%; in the experiment on Plasmodium falciparum [2] it was 90%; in the experiment on HepG2, 5%.
For `COc1ccc(C(=O)NCCCCN2CCC(c3ccc4c(c3OC)CCCC4)CC2)cc1-c1ccc(C(F)(F)F)cc1` the same measures were 100%, 56% and 67%.
Taken in the same sequence, the figures for `N#CC(NC(=O)C=Cc1ccccc1)c1ccccc1` (stereo not drawn) were 95%, 3% and 3%.
Regarding `COc1ccc(-c2cc(C(=O)N3CCc4ccccc43)c3ccccc3n2)cc1OC`, the values for the Inhibition in the experiment on Plasmodium falciparum [1], with Plasmodium falciparum [2] and in the experiment with HepG2 were 85%, 48% and 5%, respectively.
Taken in the same sequence, the figures for `Cc1cc(=NN=Cc2cccc(F)c2)c2cc(F)ccc2[nH]1` were 100%, 99% and 7%.
For `CSC1=NC(=Nc2ccccc2C)C2(CCC(C(C)(C)C)CC2)N1c1ccccc1Cl.I` (stereo not drawn) the same measures were 96%, 89% and 3%.
Taken in the same sequence, the figures for `COc1ccc2[nH]ccc(=NN=Cc3cccnc3)c2c1` were 100%, 84% and 0%.
Take `O=C(CCCCCNC(=O)c1ccc(O)c(-c2ccc(Cl)c(Cl)c2)c1)NCCN1CCOCC1`: the Inhibition with Plasmodium falciparum [1] is on record as 95%; with Plasmodium falciparum [2], 0%; in the experiment with HepG2 it was 0%.
In the case of `COc1cc(C2NCC3(CCOCC3)c3cc4c(cc32)OCCO4)cc(OC)c1OC.Cl` (stereo not drawn), the Inhibition in the experiment on Plasmodium falciparum [1] was 95%; in the experiment with Plasmodium falciparum [2], 2%; in the experiment with HepG2, 24%.
Taken in the same sequence, the figures for `CN(CCCCCN1CCC(NC(=O)Nc2ccc(C(F)(F)F)cc2)C1)C(=O)/C=C/c1ccc(Cl)c(Cl)c1` (stereo not drawn) were 100%, 11% and 28%.
As for `O=C(Nc1ccc(Cl)cc1)N(CC1CC2CCC(C1)N2Cc1ccc(C(F)(F)F)cc1)c1ccc(N2CCOCC2)c(F)c1` (stereo not drawn), the Inhibition is 85% with Plasmodium falciparum [1], 36% in the experiment on Plasmodium falciparum [2] and 31% with HepG2.
Regarding `CC1(C)NC(=N)N=C(NOCC=Cc2ccccc2)N1`, the results for the Inhibition in the experiment with Plasmodium falciparum [1], with Plasmodium falciparum [2] and with HepG2 were 98%, 2% and 35%, respectively.
For `Cc1ccc(Nc2nc(C)cc(NC3CCCC3)n2)cc1`, the Inhibition in the experiment with Plasmodium falciparum [1] was 100%; with Plasmodium falciparum [2], 89%; in the experiment with HepG2, 33%.
For `COc1ccc(CC(=O)NC(CCCN2CCC(c3ccccc3)CC2)c2ccc(Cl)c(Cl)c2)cc1OC` (stereo not drawn) the same measures were 82%, 57% and 28%.
For `CCN(CC)CCN(Cc1ccc(-c2ccc(C(F)(F)F)cc2)cc1)C(=O)Cn1c(CCc2cc(F)c(F)cc2F)nc(=O)c2ccccc21.O=C(O)C(O)C(O)C(=O)O` the same measures were 99%, 50% and 39%.
Taken in the same sequence, the figures for `CCC(NC[C@@H](O)[C@H](Cc1ccccc1)NC(=O)c1cc(C2CCCC2)cc(N2CCCC2=O)c1)c1cccc(Cl)c1.Cl` (stereo partly drawn) were 100%, 97% and 7%.
For `Cc1cc(Nc2cccc(C(F)(F)F)c2)nc(NCc2ccccc2)n1`, the Inhibition with Plasmodium falciparum [1] is 100%; in the experiment on Plasmodium falciparum [2], 95%; in the experiment with HepG2 it was 17%.
For `Cc1ccc(Cn2cnc3cc(C(=O)Nc4ccc(-c5cccc(CN(C)C)c5)cc4)ccc3c2=O)o1` the same measures were 99%, 39% and 22%.
Taken in the same sequence, the figures for `N#Cc1ccc(CN2CCC(Oc3ccc(NC(=O)c4ccccc4)cc3Cl)CC2)cc1.O=C(O)C(F)(F)F` were 84%, 65% and 21%.
Consider `Nc1nc(N)c2c(ccc3c2ncn3Cc2ccccc2)n1`, for which the Inhibition with Plasmodium falciparum [1] is 96%; in the experiment with Plasmodium falciparum [2] it was 96%; in the experiment with HepG2 it was 71%.
Turning to `CC(C)(C)OC(=O)N1CCC(C2CCN(C(=O)OC(C)(C)C)CC2)CC1`, the Inhibition came to 86% with Plasmodium falciparum [1], 28% in the experiment on Plasmodium falciparum [2] and 0% in the experiment with HepG2.
As for `COc1ccc(S(=O)(=O)N(CC(=O)NN=C(C)c2cccs2)c2cc(C)cc(C)c2)cc1OC`, the Inhibition stood at 97% with Plasmodium falciparum [1], 43% in the experiment on Plasmodium falciparum [2] and 12% with HepG2.
With `O=c1c2ccc(F)cc2sn1-c1ccc(Cl)cc1`, the Inhibition turned out to be 98% in the experiment on Plasmodium falciparum [1], 11% in the experiment with Plasmodium falciparum [2] and 8% with HepG2.
For `COc1ccc(-c2c3c(=O)n(C)c(=O)n(C)c3c3nnc4ccccc4n23)cc1` the same measures were 96%, 86% and 0%.
For `Cc1cc(N[C@@H](CC(C)C)C(=O)NCc2cccc(F)c2)nc(NCCc2ccccc2)n1.O=C(O)C(F)(F)F`, the Inhibition with Plasmodium falciparum [1] is given as 88%; in the experiment with Plasmodium falciparum [2] it was 33%; in the experiment on HepG2 it was 6%.

For the origin of these results see ChEMBL document CHEMBL1157539, “Thousands of chemical starting points for antimalarial lead identification” (Nature, 2010).
